Data as given in paper PMC10726135, “HNF4α isoforms regulate the circadian balance between carbohydrate and lipid metabolism in the liver”.
In all, about 18,000 sequences were measured (“log2 normalized intensity”: median about 0.36, highest 2% from about 7.3 on). For the sample, the highest values were picked, then their nearest neighbours and some sequences at random.

These sequences were tested against T1, HNF4alpha8 (COS-7 nuclear extract) (Homo sapiens, UniProt P41235-5 1-452) (assay: protein-binding microarray; COS-7 nuclear extract on double-stranded Agilent 4x180k PBM; binding buffer, salt, pH and temperature not given in the material; high values mean tight binding). Conditions: chain copies: 2; label: 3' end of strand 1 on the slide; dsDNA, one strand shown.
T1 sequence: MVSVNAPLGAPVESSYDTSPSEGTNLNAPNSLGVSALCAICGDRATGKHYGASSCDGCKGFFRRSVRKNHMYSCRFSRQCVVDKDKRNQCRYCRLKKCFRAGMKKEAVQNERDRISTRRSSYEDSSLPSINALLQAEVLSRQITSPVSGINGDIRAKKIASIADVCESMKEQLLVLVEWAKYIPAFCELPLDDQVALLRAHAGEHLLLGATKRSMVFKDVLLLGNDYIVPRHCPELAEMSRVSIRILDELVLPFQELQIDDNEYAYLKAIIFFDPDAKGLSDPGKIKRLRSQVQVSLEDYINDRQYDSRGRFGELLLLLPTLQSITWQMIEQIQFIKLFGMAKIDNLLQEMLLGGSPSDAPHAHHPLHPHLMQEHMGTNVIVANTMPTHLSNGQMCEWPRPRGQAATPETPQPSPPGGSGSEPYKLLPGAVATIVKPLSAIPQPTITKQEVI
Summary of the method: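 Double-stranded oligonucleotides of ~60 nt, representing ~44,000 test sequences in quadruplicate, made up a custom Agilent SurePrint G3 4x180k array. Nuclear extracts from COS-7 cells transiently transfected by CaPO4 with a human HNF4α isoform expression vector were applied, and bound HNF4α was imaged at 2-µm resolution on an Agilent G2565CA scanner. Binding signal refers to the background-corrected, normalized gProcessedSignal output of Agilent software.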

Row | Sequence | binding signal [log2 normalized intensity]
1 | CAAATGAATAATCCCCTCCTGGACTTTGGTGCCTAGGGAGATTAGAGTATCGGTCGA | 5.55
2 | GGTGTAAGCTCTGGAGTCCAAAGGTCAGCAGCCTAGGGAGATTAGAGTATCGGTCGA | 8.69
3 | GATTGGACTTTGGCCTGTGAATCCACATTCGCCTAGGGAGATTAGAGTATCGGTCGA | 6.47
4 | CCCCACTGTAGTAAGGGAGTGTGGGGTGGTGCCTAGGGAGATTAGAGTATCGGTCGA | -0.92
5 | GAGACCCATTTTGGACTTTGACCTCCAAAAGCCTAGGGAGATTAGAGTATCGGTCGA | 11.3
6 | CTTCAAGTCAGTCAAAATGAATAGTCCTTTGCCTAGGGAGATTAGAGTATCGGTCGA | 0.855
7 | GGACTTCTCTGCCCTCTTCCCTCTACCTCTGCCTAGGGAGATTAGAGTATCGGTCGA | 1.97
8 | ATTTGGACTTTTACTCTTAGAGATAATGGGGCCTAGGGAGATTAGAGTATCGGTCGA | 2.47
9 | GACGGGAGGAAAACTGGGCAAAGGTCAGGAGCCTAGGGAGATTAGAGTATCGGTCGA | 5.58
10 | GGGTCATGCTGGTCTCCTTGCCCCACCCCCGCCTAGGGAGATTAGAGTATCGGTCGA | 5.73
11 | GGCAGGCTTCGAAAAATGGGTCTGGGATGTGCCTAGGGAGATTAGAGTATCGGTCGA | 0.36
12 | ACCTTTGCCCTTGACTTTTTGTGGGGGCAGGCCTAGGGAGATTAGAGTATCGGTCGA | 3.39
13 | TTCCTGGCCTCTCTGCAAATTTGCCTTGTCGCCTAGGGAGATTAGAGTATCGGTCGA | 0.448
14 | TTTTGATCAAGGAGGACTTTGGAATGGCAGGCCTAGGGAGATTAGAGTATCGGTCGA | 4.79
15 | CTGGACTTTGGCTGCAAAATTTGAACAAAAGCCTAGGGAGATTAGAGTATCGGTCGA | 2.14
16 | GCCTGCCCCTCTGACCTCTCCTCCTACCTTGCCTAGGGAGATTAGAGTATCGGTCGA | 3.39
17 | GAACAGGTCAAAGGTCAGTTTCTTTAAGACGCCTAGGGAGATTAGAGTATCGGTCGA | 7.63
18 | AGAGTGAGCAGCACTTTTGGAGTTTGACCTGCCTAGGGAGATTAGAGTATCGGTCGA | 8.51
19 | ATTTTTCCCTTTGATATTTATCAAGATGAAGCCTAGGGAGATTAGAGTATCGGTCGA | 0.842
20 | TATGTGCTCACTCCTGGGACAAGGACTTTGGCCTAGGGAGATTAGAGTATCGGTCGA | 3.11
21 | CCTACCAGTATGCAATGTTAGTCTGGGAAAGCCTAGGGAGATTAGAGTATCGGTCGA | -0.0207
22 | TCTGCTTGCCATTAATGAAAACTGCACTTCGCCTAGGGAGATTAGAGTATCGGTCGA | 2.38

Row | Sequence | binding signal [log2 normalized intensity]
23 | CATTCTACCCCTGTGGTTGACCTTTAGTCTGCCTAGGGAGATTAGAGTATCGGTCGA | 8.33
24 | AGGATGTGTGCTCGAGGTGGACTTTCCCCCGCCTAGGGAGATTAGAGTATCGGTCGA | 6.75
25 | GGACTTGGTAAAGTCAATAATCTAGAAACCGCCTAGGGAGATTAGAGTATCGGTCGA | 0.338
26 | TCTTCCTTTCTATCAGCTCTCCGTGGACTTGCCTAGGGAGATTAGAGTATCGGTCGA | 3.52
27 | CAACCCATCCAACTCCTTGAGAAGTACAACGCCTAGGGAGATTAGAGTATCGGTCGA | -0.809
28 | GGTTCCAGCATGGACTTCACAGCCTGTTAGGCCTAGGGAGATTAGAGTATCGGTCGA | 0.147
29 | CCACTAGAGAGACCGTCCCTGGGTACAACTGCCTAGGGAGATTAGAGTATCGGTCGA | 1.33
30 | GATATTTAACCTTTGATCTGTAAGCTCTCTGCCTAGGGAGATTAGAGTATCGGTCGA | 5.39
31 | TTAACACAAGTTATTACCGTGATGTTCGTTGCCTAGGGAGATTAGAGTATCGGTCGA | 1.14
32 | TTTGCTCACTGTAACCTTTGCCCCCCAAGTGCCTAGGGAGATTAGAGTATCGGTCGA | 9.22
33 | ACCCAGGTGTGTTGCAACTTTGACTATAGCGCCTAGGGAGATTAGAGTATCGGTCGA | 0.342
34 | TCTTTTTAATCAATAATCTTTGCCCTTGAAGCCTAGGGAGATTAGAGTATCGGTCGA | 3.49
35 | CAATAAGGACTTTGGACCGTCTTGTGGATCGCCTAGGGAGATTAGAGTATCGGTCGA | 6.72
36 | GTATTAACATGTAAATATGACCTTTGCTTTGCCTAGGGAGATTAGAGTATCGGTCGA | 7.1
37 | CCCCCACTGCCTGACCCCAAGTAATAGCCGGCCTAGGGAGATTAGAGTATCGGTCGA | 5.69
38 | TTGTTCAATAAGCAATACATTGAACTTTGAGCCTAGGGAGATTAGAGTATCGGTCGA | 8.23
39 | GCACTGATAAGCGTATTTCAACCTTTGATCGCCTAGGGAGATTAGAGTATCGGTCGA | 8.45
40 | GAATTTTGGACAAGGTAACCCCCAACATTCGCCTAGGGAGATTAGAGTATCGGTCGA | 3.79
41 | GGGGTCAAAGTCCCCTGAGCTTGAGTCCATGCCTAGGGAGATTAGAGTATCGGTCGA | 6
42 | CTGCTGCCCAAAGGTCACCTCTTCAGATAGGCCTAGGGAGATTAGAGTATCGGTCGA | 3.89
43 | GTGGGAGAAAGCTTTGGACTTTGGGCTGTGGCCTAGGGAGATTAGAGTATCGGTCGA | 6.47
44 | TCTGCAGCAGATGGCCAGCCTTTGGACTTTGCCTAGGGAGATTAGAGTATCGGTCGA | 8.08

Row | Sequence | binding signal [log2 normalized intensity]
45 | CCTGGTCAAAGTCAACTCCTCCAAGCCACCGCCTAGGGAGATTAGAGTATCGGTCGA | 0.614
46 | TCAGCCTTCTCCGCGGCGGGCCCTCGACCTGCCTAGGGAGATTAGAGTATCGGTCGA | 0.757
47 | AAATGTAATCAGCAAGTTTTATATGAAAACGCCTAGGGAGATTAGAGTATCGGTCGA | 0.415
48 | GCCCCAGCTCGCTCAGCTGGTTGCCCCTTTGCCTAGGGAGATTAGAGTATCGGTCGA | 4.47
49 | ACACAAACTATGACCTTTGAAACTTACATTGCCTAGGGAGATTAGAGTATCGGTCGA | 6.68
50 | GCCTGCCCTTCGCTCCCCGACCTCCTGCTGGCCTAGGGAGATTAGAGTATCGGTCGA | 2.62
51 | GCTTACAACTCTAAGGGGGAAAGTCCACGTGCCTAGGGAGATTAGAGTATCGGTCGA | 4.61
52 | TTGGACTCTGCCACTGGTTTGCACACACCAGCCTAGGGAGATTAGAGTATCGGTCGA | 1.94
53 | ACCTTTGCCTTCTTGACATCTCTCTCTGCAGCCTAGGGAGATTAGAGTATCGGTCGA | -0.0607
54 | GCCTCTCTGTGCTGGAACTTGCTTCCTTATGCCTAGGGAGATTAGAGTATCGGTCGA | 1.37
55 | TCCAGAATTGTGTGGTTATCTGTTGGGGAAGCCTAGGGAGATTAGAGTATCGGTCGA | 2.14
56 | ACCAAAACCAAGATAGTGACGGAGGTGACCGCCTAGGGAGATTAGAGTATCGGTCGA | 1.88
57 | ATTTCTAGGTTTGATCTTTGCCCTACAATTGCCTAGGGAGATTAGAGTATCGGTCGA | 6.36
58 | CCTTTTTTGAAGGTTAAAGTCCATTTTTGAGCCTAGGGAGATTAGAGTATCGGTCGA | 7.52
59 | TCTTTTCTAAGACATAACACAGGTGACCTTGCCTAGGGAGATTAGAGTATCGGTCGA | 4.48
60 | GAGAAGTGAACTTTGCCCTCTCTTTCTGGAGCCTAGGGAGATTAGAGTATCGGTCGA | 8.26
61 | GAGGTGTCAGCCACCCCTCCTCCTGGGGGCGCCTAGGGAGATTAGAGTATCGGTCGA | 2.93
62 | CTTTATCCTACAAGGGAGATAAACTTTATCGCCTAGGGAGATTAGAGTATCGGTCGA | 0.672
63 | TATTCCTTGTCCTTGACCCTTCCTCCCATTGCCTAGGGAGATTAGAGTATCGGTCGA | 4.01
64 | ACCTCTGTAATAACTGCAGTGCCACTCGGGGCCTAGGGAGATTAGAGTATCGGTCGA | -0.418
65 | TCTACACTGCTTACCCTGCAGTGTGACCTTGCCTAGGGAGATTAGAGTATCGGTCGA | 4.68
66 | CCACCTGGAATGTGCTCCCGACTGCTCCACGCCTAGGGAGATTAGAGTATCGGTCGA | 0.00529

Row | Sequence | binding signal [log2 normalized intensity]
67 | CCATGCTCTTTGGCCTGGCATTTGAGACTAGCCTAGGGAGATTAGAGTATCGGTCGA | 0.329
68 | CTGTCGTCCCAGGGCAAAGGTCACCAGCTAGCCTAGGGAGATTAGAGTATCGGTCGA | 7.57
69 | GGGCAAATCTGAGGTCAAAGCTGTCAGAGAGCCTAGGGAGATTAGAGTATCGGTCGA | -0.316
70 | AATTCATCTCTAAGCTACTGAAAATGACCTGCCTAGGGAGATTAGAGTATCGGTCGA | 3.88
71 | AAAAACACCTGGTTCCTTGCAAGATAAGGGGCCTAGGGAGATTAGAGTATCGGTCGA | -0.239
72 | TGCACTTTGCCCTCTCTTCAGCACCTTTTAGCCTAGGGAGATTAGAGTATCGGTCGA | 5.26
73 | TCACCAGGATGGGCCATGACCTTTACCCCCGCCTAGGGAGATTAGAGTATCGGTCGA | 10
74 | TTGTCCTTAGACAGTAACCCTTGAGCTCTGGCCTAGGGAGATTAGAGTATCGGTCGA | 3.73
75 | GGAGGTGACCTTTGGTTGTCCTTACTGCTAGCCTAGGGAGATTAGAGTATCGGTCGA | 4.22
76 | CACAGACCTGCCTCTCTCTCATGTCTGTACGCCTAGGGAGATTAGAGTATCGGTCGA | 0.832
77 | ACTTCGCTGGAGGTGTTAAAGTGCCATTGAGCCTAGGGAGATTAGAGTATCGGTCGA | 1.75
78 | ACTACCTCTTTAGGCTGGACTCTGACCCATGCCTAGGGAGATTAGAGTATCGGTCGA | 7.54
79 | GTCAAAACTTTGTTTGAGTTCCAAAGTCCAGCCTAGGGAGATTAGAGTATCGGTCGA | 7.18
80 | AACTCTCAGTTTGGCTCTTATGTCCCTCCTGCCTAGGGAGATTAGAGTATCGGTCGA | 0.947
81 | ATTCACATCTCCAGTTCCAAAGTCCAGGTGGCCTAGGGAGATTAGAGTATCGGTCGA | 6.55
82 | ACTTTGACCTTGTTTTCAATGACTACCTGTGCCTAGGGAGATTAGAGTATCGGTCGA | 2.13
83 | ATCTCACACAGTACTTTGTACATGGGAATAGCCTAGGGAGATTAGAGTATCGGTCGA | 1.8
84 | CCTGGTGACCTTTGTTTGGTCAAATACCTAGCCTAGGGAGATTAGAGTATCGGTCGA | 3.66
85 | GGCTCTCCCGGGGCGGGGGTGACCAGATTAGCCTAGGGAGATTAGAGTATCGGTCGA | 1.07
